Results reported in PubChem BioAssay AID488835 (Broad Institute, 2010).
Out of some 1,400 compounds screened, about 140 (10%) were called active.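 Rule for the calls: active = Half-maximal inhibitory dose from the fit at or below ten times the top valid tested dose; inconclusive = Invalid fit, or flat curve showing 30 to 70% inhibition; inactive = the rest.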 Not all results are given here. Measured potencies and affinities stand elsewhere.

target: Lysine-specific demethylase 4C (Homo sapiens) (UniProt Q9H3R0); assay: GASC-1 (JMJD2C) histone demethylase inhibitors, dose response, biochemical, DELFIA europium, cherry-picked samples (AID 488835); conditions: GST-JMJD2C(1-420), H3K9me3 demethylation; series mostly up to 6 µM;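 note: signal is the H3K9me2 demethylation product detected by a dimethyl-specific antibody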
Sequence (Q9H3R0 1-420 limits assumed): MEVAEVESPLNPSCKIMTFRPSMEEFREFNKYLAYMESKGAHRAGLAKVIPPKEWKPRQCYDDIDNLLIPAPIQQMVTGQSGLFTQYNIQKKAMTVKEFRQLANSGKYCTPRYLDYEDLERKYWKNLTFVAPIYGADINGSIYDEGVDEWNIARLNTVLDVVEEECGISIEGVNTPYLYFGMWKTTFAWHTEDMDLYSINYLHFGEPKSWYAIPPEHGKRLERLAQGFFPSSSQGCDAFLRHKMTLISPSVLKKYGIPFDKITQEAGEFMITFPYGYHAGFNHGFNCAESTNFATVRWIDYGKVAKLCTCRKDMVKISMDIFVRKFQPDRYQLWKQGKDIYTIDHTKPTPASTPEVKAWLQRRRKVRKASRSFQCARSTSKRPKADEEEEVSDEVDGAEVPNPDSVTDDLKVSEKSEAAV

outcome, inactive:
O=C(Cn1c(=O)sc2ccccc21)NCc1ccco1
CS(=O)(=O)N(CCc1ccccc1)CC(=O)NCc1ccc(Cl)cc1
COc1ccccc1Nc1ncnc2ccccc12
Cc1ccc(NC(=O)CSc2cccc[n+]2[O-])c([N+](=O)[O-])c1
Cc1cc(C)cc(C(=O)N2CCC(C(N)=O)CC2)c1
O=C(/C=C/c1ccc2c(c1)OCO2)NCCS(=O)(=O)N1CCN(c2ccc(F)cc2)CC1
O=C(N/N=C/c1ccccc1)c1c(O)c2ccccc2[nH]c1=O
COc1ccc(NC(=O)O/N=C/c2ccccc2)cc1
CC(C)Cn1c(N)c(C(=O)COC(=O)c2c(O)c(Cl)cc(Cl)c2Cl)c(=O)n(C)c1=O
CC(=O)C[C@@H](O)CC(=O)[C@H]1OC(=O)CCCCCc2ccccc21
Cn1c(=N)n(CC(O)c2ccccc2)c2ccccc21 (stereo not drawn)
COc1cccc(NC(=O)COC(=O)c2ccc(S(=O)(=O)NCc3ccco3)cc2)c1
CSCCC(NS(=O)(=O)c1ccc(Cl)cc1)C(=O)O (stereo not drawn)
O=C(CSc1nc2ccccc2c(=O)n1Cc1ccc(C(=O)NC2CC2)cc1)NCc1ccco1
Cc1nnc(SCc2nc3ccccc3[nH]2)s1
CCCC(=O)Nc1nc2c(c(=O)[nH]1)CCCC2
COc1ccc(C(=O)N2CCC(C(=O)NCc3ccccn3)CC2)cc1
COc1ccc(N=Cc2cccc(C)c2O)cc1Cl
O=C(NC(=S)Nc1ccccn1)c1ccc([N+](=O)[O-])cc1
CN(C)c1ccc(C2Nc3ccccc3C(=O)N2CCN2CCNC2=O)cc1 (stereo not drawn)
COc1ccc(/C=C2\Sc3ccc(C(=O)N4CCCC4)cc3N(C)C2=O)cc1OC
Cc1ccc(NC(=O)CSc2nc3c(c(=O)[nH]2)CN(Cc2ccc(F)cc2)CC3)cc1C
O=c1cc(-c2ccc(O)c(O)c2)oc2c(C3O[C@H](CO)[C@@H](O)[C@H](O)[C@H]3O)c(O)cc(O)c12 (stereo partly drawn)
CC(=O)c1ccc(O[C@@H]2O[C@H](CO)[C@@H](O)[C@H](O)[C@H]2O)cc1
CC(C)n1cnc2c(NCc3ccccc3)nc(NCc3ccccc3)nc21
Cn1nnc(NC(=O)CSc2ccc(Cl)cc2)n1
Cc1cccn2c(=O)c(/C=N/O)c(N3CCCC3)nc12
Cc1ccc(NC(=O)CSc2ncc(S(=O)(=O)c3ccccc3)c(=O)[nH]2)cc1C
Cc1cc(C)nc(NCc2ccc(Cl)cc2)n1
Cn1c(=O)[nH]c(=O)c2c1nc(N1CCOCC1)n2CCc1ccccc1
COc1ccc(NC(=O)N(C)C[C@H]2Oc3c(NC(=O)C4CC4)cccc3C(=O)N([C@H](C)CO)C[C@@H]2C)cc1
Cc1occc1-c1nnc(SCC(=O)c2cc3ccccc3oc2=O)o1
Cc1ccc(CCNC(=O)C23C[C@H]4C[C@@H](C2)CC(n2nnc(C)n2)(C4)C3)cc1
CCOC(=O)c1oc2ccccc2c1COC(=O)C(C)NC(=O)c1ccco1 (stereo not drawn)
COc1ccccc1-n1c(SCC(=O)N2CCCC2)nc2cccnc21
COc1cc(/C=N/N2CCN(c3ccccc3OC)CC2)ccc1O
CCCn1nnnc1SCC(=O)NCc1ccc(OC)cc1
CCOC(=O)c1[nH]c(CSc2nnnn2-c2ccccc2C)c(C(=O)OCC)c1C
CCN(C[C@H]1N[C@@](C)(C(=O)OC)[C@H]2C(=O)N(Cc3ccccc3)C(=O)[C@@H]12)C(=O)Nc1ccc(Cl)cc1
O=C(Cc1ccccc1)NNC(=O)c1cccs1
CCC(C)[C@H](NC(=O)NCc1ccccc1Cl)C(=O)O (stereo partly drawn)
O=C(NC1(O)C(=O)c2ccccc2C1=O)c1c(Cl)cccc1Cl
CCC(=O)Nc1ccc(NC(=O)Cc2ccccc2)cn1
C#CCOCCOCCOCCNc1nc(N2CCN(C(=O)[C@H](CCC(=O)O)n3cc([C@@H](N)CCCCN)nn3)CC2)nc(N2CCN(C(=O)[C@H](CCC(=O)O)n3cc([C@@H](N)CCCCN)nn3)CC2)n1
Cc1sc2ncnc(OCC(=O)N3CCN(S(=O)(=O)c4ccc(Cl)cc4)CC3)c2c1C
Cc1onc(-c2c(F)cccc2Cl)c1C(=O)NC1CC1
COC(=O)c1ccc(-c2sc3nc(N4CCOCC4)c4c(c3c2N)CC(C)(C)OC4)o1
COc1cc(C(C(=O)NC2CCCCC2)N(Cc2cccs2)C(=O)Cc2c[nH]c3ccccc23)cc(OC)c1OC (stereo not drawn)
COc1ccc(C)cc1-n1nnnc1SC/C(O)=C(\C#N)c1nc2ccccc2[nH]1
CN1CCN(CC(=O)Nc2ccc(S(=O)(=O)N(C)C)cc2)CC1
CCOC(=O)c1cc2nc(Nc3ccc(OC)cc3)sc2s1
O=S(=O)(c1ccc2ccccc2c1)N(CC(O)COCc1ccco1)c1ccccc1 (stereo not drawn)
CCOc1cc(/C=C\c2[nH]c(=O)[nH]c(=O)c2[N+](=O)[O-])ccc1OC(C)CC (stereo not drawn)
O=C(NC1CC2CCC1C2)C1COc2ccccc2O1 (stereo not drawn)
O=C(CN1C(=O)c2ccccc2C1=O)NCC1COc2ccccc2O1 (stereo not drawn)
COc1ccc(C2/C(=C(/O)c3ccccc3)C(=O)C(=O)N2CCN2CCOCC2)c(OC)c1 (stereo not drawn)
COc1ccc(NC(=O)c2cccc(N3C(=O)C4CC=C(C)CC4C3=O)c2)c(OC)c1 (stereo not drawn)
O=[N+]([O-])c1ccccc1N/N=C\c1ccccc1Cl
CCC(=O)Nc1ccccc1Nc1cc(C#N)c(C#N)cc1[N+](=O)[O-]
Fc1cccc(/C=N/Nc2nc3ccccc3[nH]2)c1
COc1cccc(/C=N/NC(=O)CNC(=O)c2cccs2)c1O
O=C(O)CSc1nnc(COc2cccc3cccnc23)n1-c1cccc(C(F)(F)F)c1
CCCCN(C)C(=O)CCC(=O)NNc1nc2ccccc2c2nc(C)nn12
CCCCOC(=O)Cn1cnc2ccc(Br)cc2c1=O
CCc1ccc2oc(=O)cc(CN3CCOCC3)c2c1
Cc1cccn2c(=O)c(C(=O)NC3CC(C)CC(C)(C)C3)c(O)nc12 (stereo not drawn)
Cc1cccc(NC(=O)C2CCN(S(=O)(=O)c3cccc4nsnc34)CC2)n1
CCOc1ccc(NCc2nnc(SCC(=O)Nc3cc(C)on3)n2-c2ccccc2OC)cc1
CC(=O)Nc1ccc(NC(=O)CSc2ncnn2-c2ccccc2)cc1
COCCNC(=S)N1CCN(C)CC1
C/C(=N\N1CCN(c2ccccc2)CC1)c1ccncc1
COc1ccc(OC)c(/C=N/NC(=O)CNC(=O)c2ccc(S(=O)(=O)N3CCOCC3)cc2)c1
COc1ccc(OCC(=O)N/N=C/C(C)=C/c2ccco2)c(Br)c1
CC(C)(C)n1nnnc1C(c1cccnc1)N1CCN(c2ccccc2)CC1 (stereo not drawn)
Cc1cccc(N2CCN(C(=O)c3ccc(CS(=O)(=O)c4ccccc4C)o3)CC2C)c1 (stereo not drawn)
Cc1ccc(C(O)(C(=O)NNc2ccccn2)c2ccc(C)cc2)cc1
Cc1ccc(C)c(N(C(=O)c2csnn2)C(C(=O)NC2CCCC2)c2cccnc2)c1 (stereo not drawn)
CN(c1cccc(Cl)c1)S(=O)(=O)c1cccc(C(=O)Nc2ccc3c(c2)CCC3)c1
O=C(O)COc1ccc(NC(=O)C(c2ccccc2)c2ccccc2)cc1
Cc1ccc(-n2nnc3c(SCC(=O)NCC4CCCO4)ncnc32)cc1 (stereo not drawn)
CC(=O)c1sc(NC(=O)c2ccc(C)cc2)nc1C
Cc1ccc(CNC(=O)Cc2ccc(-c3ccccc3)cc2)cc1
NCCN1CCN2C(=O)CN(C(=O)c3ccccc3)CC12 (stereo not drawn)
CC(CC(=O)Nc1cc([N+](=O)[O-])ccc1Cl)c1ccccc1 (stereo not drawn)
COc1ccc(NC(=O)CCN2CCCCCC2)cc1
COc1ccc(N(CC(=O)Nc2ccc(S(=O)(=O)N3CCCC3)cc2)S(C)(=O)=O)cc1OC
Cc1ccc(NC(=O)c2ccc(OC(=O)CCN3C(=O)c4ccccc4C3=O)cc2)cc1
Cc1ccc(NC(=O)CSc2nnc(-c3cccs3)n2Cc2ccco2)cc1
COc1ccc(N2CCN(C(=O)CSc3nnc(-c4cccnc4)n3-c3ccccc3)CC2)cc1
COc1cc(S(=O)(=O)N(Cc2cccs2)CC2CCCO2)ccc1-n1cnnn1 (stereo not drawn)
CCOC(=O)c1sc2nc(N3CCOCC3)c3c(c2c1N)CCN(Cc1ccccc1)C3
CCOC(=O)c1c(S(=O)(=O)N2CCN(c3ccc(F)cc3)CC2)c(C)n(C)c1C
CCOC(=O)c1c(C)[nH]c(C)c1S(=O)(=O)N(C)CC(=O)N(C)Cc1ccccc1
C[C@H]1CN([C@@H](C)CO)C(=O)c2cccc(NS(=O)(=O)c3ccc(F)cc3)c2O[C@H]1CN(C)S(=O)(=O)c1cn(C)cn1
Cc1ccc(C(=O)CN2C(=O)C(=O)N(Cc3ccccc3)C2=O)cc1
COc1cccc(/C=C/C(=O)OCC(=O)NCc2ccc(Cl)cc2)c1
O=C(Nc1c(Cl)cccc1Cl)c1cc(-c2ccco2)on1
Cc1ccc(C(=O)NCc2ccco2)cc1Br
Cc1ccc(S(=O)(=O)N(C)C[C@@H]2Oc3ccc(NC(=O)Cn4cnnn4)cc3C(=O)N([C@@H](C)CO)C[C@H]2C)cc1
CCn1c(CNC(=O)Cc2ccc(OC)cc2)nnc1SCC(=O)NC1CCCCC1
CCn1nnnc1SCC(=O)NCc1cccs1
Cc1ccccc1-c1ccc(=O)n(CC(=O)Nc2ccc(N3CCOCC3)cc2)n1
CC(C)CC(=O)Nc1ccccc1N1CCOCC1
